# aSyn 5UTR act – Activators working through SNCA 5'UTR binding (MLPCN). alpha-synuclein 5'UTR reporter, activators screen. activity score, % (tested at 7.5 µM), hits read low. hit rate 7.1% among 300,000; in the data active = activity score below about -60%
# Active calls of the source: *. The list is a sample of the results.
SMILES,aSyn 5UTR act
NC(=O)C1=C[C@H](C2CCCCC2)C[C@H](OCc2ccc(CO)cc2)O1,-98.3*
COc1ccc(NC(=O)c2ccc(C)o2)c([N+](=O)[O-])c1,-102.1*
O=C(CNc1ccccc1)N/N=C/c1c(O)ccc2ccccc12,68.6
COc1ccc2oc(C(=O)OCC(=O)NCCN3C(=O)CSC3=O)c(C)c2c1,-70.5*
CC1(C)C(=O)Nc2ccccc2N1C(=O)Cn1ncc(Cl)c(Cl)c1=O,-167.1*
NC(=O)c1ccccc1NC(=O)COc1ccc2c(c1)OCO2,-87.2*
COC(=O)c1cn(C(=O)c2ccc(OC)cc2)c2ccccc12,-146.8*
Cc1cc(C)cc(NC(=O)/C(C#N)=C/c2cn(CC(=O)NCc3ccco3)c3ccccc23)c1,110.5
O=C(Nc1ccc(N2CCOCC2)c(Cl)c1)c1ccccc1F,-172.0*
O=C(N/N=C/c1ccc[nH]1)c1ccc2c(c1)OCO2,-92.9*
O=C(CNCc1cccs1)Nc1ccc(N2CCCCCC2)cc1,-62.8*
COc1c(Cl)cc(Cl)cc1/C=C/C(=O)c1ccc(NC(=O)c2cccs2)cc1,-114.8*
Cc1csc(SCc2nnc(-c3ccc(Cl)cc3)o2)n1,-172.8*
O=C(/C=C/NCc1cccnc1)c1ccc(Br)cc1,-66.4*
O=c1[nH]cnc2scc(-c3ccc(-c4ccccc4)cc3)c12,-87.5*
Cc1nc(NC(=O)c2ccc(Br)s2)sc1C(=O)N(C)C,-121.9*
O=C(Cc1cccs1)N/N=C/C=C/c1ccccc1[N+](=O)[O-],-98.7*
COc1ccc(NC(=S)Nc2ccc3snnc3c2)cc1,-107.5*
COc1ccc(N2C(=O)C(=O)/C(=C(/O)c3ccc(C)cc3)C2c2cccnc2)cc1 (configuration not stated),-61.9*
Cc1oc2c(cc(NS(=O)(=O)c3ccc4c5c(cccc35)C(=O)N4)c3ccccc32)c1C(=O)OC(C)C,-68.8*
COc1ccc(-c2csc(-c3ccccc3)n2)c(OC)c1,-202.0*
COc1ccc(-n2c(C)nn(CCOc3ccccc3)c2=O)cc1,-90.3*
COc1cccc(CNc2nc3ccccc3n2C)c1O,-93.7*
Fc1ccc(N/N=C/C=C/c2ccccc2)c(F)c1,-159.5*
Cc1cccn2c(=O)c(C(=O)NC3CCCCC3)c(O)nc12,-66.5*
SMILES,aSyn 5UTR act
CNC(C)C#Cc1ccc2c(=O)c3c(OC)cccc3oc2c1 (configuration not stated),-66.4*
COc1cccc(/C=C2\Oc3ccc(O)cc3C2=O)c1O,83.4
COc1cc(OC)c(C(=O)Nc2ccc3ccccc3c2)cc1OC,-232.1*
COc1ccc2oc(=O)c(C(=O)N3CCN(c4ccccc4)CC3)cc2c1,-68.1*
CCc1sc(C(=O)Nc2nccs2)cc1C,-122.6*
COc1cc(/C=N/N2CCN(C3c4ccccc4-c4ccccc43)CC2)ccc1O,-63.4*
O=C(Nc1ccccc1)c1ccc(NC(=O)C2CC2)cc1,-105.3*
O=C(C(Cl)c1ccccc1)N1CCOCC1 (configuration not stated),-64.8*
N/C(Cc1cccs1)=N\OC(=O)COc1ccccc1,-77.3*
Cc1ccc(-c2cc(C(=O)NCc3cnn(C)c3C)c3cc(Br)ccc3n2)cc1,-63.9*
CCN(CC)c1ccc(C2Nc3cccc4cccc(c34)N2)cc1,-171.1*
Cc1ccc(CNc2ccc(N3CCOCC3)cc2)cc1,-107.5*
Cc1nc(NC(=O)CCl)sc1C(=O)N(C)C,-69.8*
O=C(Nc1cc2c(cc1Br)OCCO2)c1cccs1,-141.9*
O=C(CCc1nnc(CCCc2ccccc2)o1)N1CCCCCC1,-149.1*
CN1N=C2c3ccccc3CCC2C1c1ccc(C(F)(F)F)cc1 (configuration not stated),-71.6*
COc1cccc(NC(=O)CSc2ccccn2)c1,-144.3*
COc1ccc2nc3oc(C(=O)N4CCCCC4)cc3cc2c1,-191.6*
Nc1nc(-c2cc(-c3ccccc3)no2)cs1,-173.6*
c1ccc2c(c1)Cn1c-2nc2ccccc21,-124.0*
Cc1cc(NC(=O)c2cccs2)ncc1NC(=O)c1cccc(F)c1,-129.2*
c1coc(CNc2nc(-c3ccncc3)cs2)c1,-92.1*
O=C(O)c1ccc(Cl)c(S(=O)(=O)Nc2ccc(OCc3ccccc3)cc2)c1,-69.2*
O=C(O)c1ccc(N/N=C/C(Br)=C/c2ccccc2)cc1,-242.4*
COc1ccc(/C=C/C(=O)Nc2cccc(C(C)=O)c2)cc1,-95.3*
SMILES,aSyn 5UTR act
Cc1ccccc1-c1nnc(-c2ccc(Cl)cc2)o1,-234.1*
Cc1cc(NC(=S)NC(=O)C2CC2)ccc1Br,-114.0*
Cc1onc(-c2ccccc2)c1C(=O)OCCOc1cccc(Cl)c1,-69.8*
COc1ccc(O)c(C(=O)c2cnn(-c3ccc(Cl)cc3)c2)c1,-75.0*
CCn1c(=O)c(C(=O)Nc2ccccc2C)c(O)c2ccccc21,-80.5*
COc1ccc(NC(=O)Nc2cccs2)cc1Cl,-166.9*
Cc1nc2cc(NC(=O)N3CCC(c4ccccc4)C3)ccc2n1C (configuration not stated),-103.8*
O=C(Nc1cc2c(cc1Cl)OCCO2)c1ccco1,-162.7*
O=C(Nc1nnc(CCN2CCOCC2)s1)c1ccccc1,-66.8*
COCCCNC(=S)Nc1ccc2c(c1)OCCO2,-115.8*
O=C(COC(=O)/C=C/c1ccccc1[N+](=O)[O-])Nc1ccc(OCc2ccccc2)cc1,-121.9*
O=C(O)c1ccc(N/N=C/C=C/c2ccccc2[N+](=O)[O-])cc1,-127.0*
CN(C)c1ccc(C(=O)NCC2CCCO2)cc1 (configuration not stated),-107.3*
Cc1ccc(C(=O)OCC(=O)c2ccccc2)cc1,-85.2*
Cc1cc(NCC2CCCCC2)nc2ccccc12,-68.8*
Fc1ccccc1-c1nc2ccccc2[nH]1,-127.8*
N#CCC(=O)Nc1ccc(C(=O)OCC(=O)c2ccc3c(c2)OCCO3)cc1,-111.7*
Cc1csc(=NC(=O)c2ccccc2)n1C,-126.0*
Cc1sc(NC(=O)c2ccc(Br)s2)c(C(N)=O)c1C,-224.6*
COc1ccc(NC(=O)Cn2nnc(-c3ccccc3NC(=O)c3cccs3)n2)cc1,-168.6*
O=C(c1ccco1)n1nc(-c2ccccc2)nc1SCc1ccccc1,-112.2*
O=C(NC1=NCCS1)c1sc2cc(Cl)cc(Cl)c2c1Cl,-63.8*
CCCCc1nc2cc(C(=O)N(C)C3CCOCC3)ccc2o1,-164.7*
Oc1ccc(/C=C/c2ccc3ccccc3n2)cc1,89.7
Cc1coc2c1C(=O)C(=O)c1c-2ccc2c1CCCC2(C)C,63.0
SMILES,aSyn 5UTR act
CC1CCC(C(C)C)C(OC(=O)Cn2c(-c3ccccc3)[n+](C)c3ccccc32)C1 (configuration not stated),76.9
Cc1cccc(NC(=O)c2ccc3c(c2)OCCO3)c1C,-113.3*
Nc1cc(-c2ccc(Br)cc2)[nH]n1,-89.9*
COc1cccc(/C=N/NC(=O)c2cc3c(OC)cccc3[nH]2)c1O,85.5
CC12COC3(C(=O)Nc4ccc5ccccc5c4)CC1CCC32C (configuration not stated),-144.5*
c1ccc(CSCc2nc3ccccc3[nH]2)cc1,-90.9*
